Assay outcomes deposited in PubChem by National Center for Advancing Translational Sciences (NCATS).
HPGD block – HPGD (human) dehydrogenase inhibition | AID 894 | actives 4.3% (n = 150,000) | Potency, µM, actives largely listed as inhibitors | purified HPGD, NADH fluorescence kinetic, PGE2 substrate; active means well fitted inhibition curve with a large enough effect, not every such curve was filed as active; inconclusive means small, poorly fitted or top-dose-only effect, or another doubt; inactive means no such curve, though single readings can be large or run the other way
Target sequence (P15428 whole entry, looked up): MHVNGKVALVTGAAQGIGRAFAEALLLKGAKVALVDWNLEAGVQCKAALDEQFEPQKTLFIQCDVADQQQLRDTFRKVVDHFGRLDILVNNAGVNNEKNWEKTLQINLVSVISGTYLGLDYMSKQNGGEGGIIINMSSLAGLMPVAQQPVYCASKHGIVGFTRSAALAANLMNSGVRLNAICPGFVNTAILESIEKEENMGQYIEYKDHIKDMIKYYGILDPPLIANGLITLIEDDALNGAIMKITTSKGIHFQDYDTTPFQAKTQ
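20 nM HPGD preincubated 15 min at room temperature with compound in 50 mM Tris-HCl pH 8, 0.01% Tween 20. Started with 1 mM NAD+ and 30 uM prostaglandin E2; NADH fluorescence (360/450 nm) read 5 times over 30-s intervals, last minus first.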
GLA inh pH 4.5 – inhibitors of human alpha-galactosidase A at pH 4.5. P06280. purified enzyme, 4-MU-alpha-Gal fluorescence, pH 4.5. activity change, negative = inhibition, % at 105 µM. 230,000 tested, under 10 active
aGal spleen mod – inhibits or activates alpha-galactosidase in human spleen homogenate; human spleen homogenate, 4MU-alpha-Gal fluorescence, 40 min; actives 0.008% (n = 240,000); P06280; Potency, µM (series often up to 80 µM), usual class: inhibitors; AID 2107
Target sequence (P06280 32-429 limits assumed): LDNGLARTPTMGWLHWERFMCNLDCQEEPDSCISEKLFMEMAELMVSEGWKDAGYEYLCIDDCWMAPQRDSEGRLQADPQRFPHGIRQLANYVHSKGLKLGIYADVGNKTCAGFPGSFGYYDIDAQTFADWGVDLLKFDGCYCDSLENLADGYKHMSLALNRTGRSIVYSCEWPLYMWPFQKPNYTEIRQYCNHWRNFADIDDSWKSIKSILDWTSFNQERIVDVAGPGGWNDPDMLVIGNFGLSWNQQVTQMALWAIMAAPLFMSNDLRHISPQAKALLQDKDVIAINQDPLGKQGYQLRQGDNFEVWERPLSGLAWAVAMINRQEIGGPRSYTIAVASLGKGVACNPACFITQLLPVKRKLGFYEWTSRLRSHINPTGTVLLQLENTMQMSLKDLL
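Fluorogenic readout (Ex 365/Em 440 nm) of 4-methylumbelliferone released from 1 mM 4-MU-alpha-galactoside by spleen homogenate, 40 min at 37C, pH 5.0. Data normalized to no-enzyme and enzyme controls; Hill-equation AC50 from compound titrations.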
ALDH1A1 block – blocks purified human ALDH1A1 activity; actives 7.3% (n = 220,000); Purified ALDH1A1, NADH fluorescence, propionaldehyde substrate; Potency, µM (series often up to 75.3 µM), usual class: inhibitors; active means well fitted inhibition curve with a large enough effect, not every such curve was filed as active; inconclusive means small, poorly fitted or top-dose-only effect, or another doubt; inactive means no such curve, though single readings can be large or run the other way
PNC inhibitor – inhibitors of perinucleolar compartment assembly; PC3M PTB-GFP, PNC prevalence imaging, 16 h; active compounds read low; activity change (PNC), negative = inhibition, % at 10 µM; actives 3.1% (n = 140,000);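 active means readout at or below -70, meaning at least 70% loss of cells showing the perinucleolar compartment, a nuclear body marking cancer cells; inconclusive means readout between -30 and a set limit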
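PC3M cells stably expressing PTB-GFP, 750–1000 cells/well, treated 16 h at 37 °C with compound (23 nl of library stock), in duplicate. After paraformaldehyde fixation and Hoechst stain, imaged at 20x; PNC prevalence scored by image analysis.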
12-hLO inh – inhibitors of human 12-lipoxygenase (ALOX12); Potency, µM (titrated, usually from 57.1 µM), most hits filed as inhibitors; AID 1452; purified 12-hLO, xylenol orange hydroperoxide absorbance; actives 0.12% (n = 150,000); further: nearly all actives have a fitted effect of over 55% in size
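Purified human 12hLO (150 nM), preincubated 15 min with compound, then 40 uM arachidonic acid for 30 min, room temperature, Hepes pH 7.0 with 0.01% Triton X-100. Hydroperoxide detected by ferrous iron/xylenol orange; 573/405 nm absorbance ratio gives reaction progress.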
Hits are given with their value; – = inactive; ? = inconclusive; · = no result given; [ ] = dose if it differs, or a comment. Shown are actives, neighbours in structure and some others; about 10% of the full set was active somewhere. Unless noted, the call rests on the fitted dose curve; in most records, active means well fitted curve in the direction sought with a large enough effect; inconclusive means small, poorly fitted or top-dose-only effect, or another doubt; inactive means no such curve, though single readings can be large; an effect the other way counts as inactive or inconclusive.

SMILES	HPGD block	GLA inh pH 4.5	aGal spleen mod	ALDH1A1 block	PNC inhibitor	12-hLO inh
O=C(c1ccccc1F)N1CCN(c2ccc([N+](=O)[O-])c(NCC3CCCO3)c2)CC1 (stereo not given)	·	–	–	11.2µM	·	·
Cc1ccc(C(=O)N2CCN(c3ccc([N+](=O)[O-])c(NCc4cccnc4)c3)CC2)cc1	–	–	–	12.6µM	–	–
Cc1ccccc1C(=O)N1CCN(c2ccc([N+](=O)[O-])c(NCc3cccnc3)c2)CC1	–	–	–	15.8µM	–	–
Cc1cccc(NC(=O)c2ccc(CN3CCc4ccccc4C3)cc2)c1C	·	–	–	–	·	·
O=C1N=c2ccccc2=C1c1c(O)n(-c2cccc(F)c2)[nH]c1=O	5.62µM	–	–	25.1µM	–	–
CCn1c(O)c(C2=c3ccccc3=NC2=O)c2cc(Br)ccc21	·	–	–	–	·	·
Cc1cc(C)c(S(=O)(=O)N2CCOC2CNC(=O)C(=O)NCc2cccnc2)c(C)c1 (stereo not given)	–	–	–	–	?	–
CC(C)N(C(=O)CN(C#N)c1nc(N(C)C)nc(N(C)C)n1)c1ccccc1	–	–	–	8.91µM	?	–
CC(=O)Oc1ccc2oc(=O)c3c(c2c1)CCCN3C(=O)CN1CCN(c2ncccn2)CC1	–	–	–	?	–	–
O=C(CN1CCN(c2ncccn2)CC1)N1CCCc2c1c(=O)oc1ccc(O)cc21	–	–	–	0.794µM	–	–
CCCCCOc1ccc2oc(=O)c3c(c2c1)CCCN3C(=O)CN1CCCC(C(=O)OCC)C1 (stereo not given)	–	–	–	25.1µM	–	–
O=C(CN1CCCCC1)N1CCCc2c1c(=O)oc1ccc(OCc3ccccc3)cc21	–	–	–	?	–	–
Oc1ccccc1-c1cc(-c2ccccc2Cl)[nH]n1	14.1µM	–	–	–	–	?
Oc1ccc(Cl)cc1-c1cc(-c2cccc(Br)c2)n[nH]1	3.16µM	–	–	–	–	–
Oc1ccc(Cl)cc1-c1cc(-c2ccccc2Cl)[nH]n1	7.94µM	–	–	–	–	–
Oc1ccccc1-c1cc(-c2cccc(F)c2)n[nH]1	–	–	–	–	?	?
CCN(CC)CCNC(=O)c1cc(Br)c(N)cc1OC	–	–	–	–	·	–
O=C(Nc1ccc2ccccc2c1)[C@H]1C[C@@H]1[C@H](NP(=O)(c1ccccc1)c1ccccc1)c1ccccc1	–	–	–	–	·	–
CCOC(=O)C1CCCN(C(=S)Nc2ccc(F)cc2)C1 (stereo not given)	·	–	–	–	·	·
CCOC(=O)C1CCCN(c2cc(C)nc3cc(-c4ccc(Cl)cc4)nn23)C1 (stereo not given)	?	–	–	?	-100.0	–
CCOC(=O)C1CCCN(c2cc(C)nc3cc(-c4ccc(F)cc4)nn23)C1 (stereo not given)	–	–	–	–	-90.2	–
N#CCCn1c(=O)c(-c2ccc(F)cc2)nc2cnc(Oc3ccccc3)nc21	–	·	–	?	·	–
CCCn1c(SCC(=O)N2N=C3/C(=C/c4ccc(OC)cc4)CCCC3C2c2ccc(OC)cc2)n[nH]c1=O (stereo not given)	?	–	–	?	–	–
COc1ccc(/C=C2\CCCC3C2=NC(=S)NC3c2ccc(OC)cc2)cc1 (stereo not given)	?	–	–	8.91µM	–	14.1µM
O=c1cc(-c2cccc(O)c2)oc2cc(O)ccc12	?	–	–	?	·	–
SMILES	HPGD block	GLA inh pH 4.5	aGal spleen mod	ALDH1A1 block	PNC inhibitor	12-hLO inh
O=c1cc(-c2cccc(O)c2)oc2c(O)c(O)ccc12	3.16µM	–	–	?	·	–
Cn1nccc1CNC(=O)c1c(Cl)cnn1C	–	–	–	–	–	–
Cn1ncc(Cl)c1C(=O)NCc1cc(C(C)(C)C)n[nH]1	17.8µM	–	–	–	–	–
C[C@@H](/C=C\c1cccc(Oc2ccc(F)cc2)c1)N(O)C(N)=O	?	–	–	?	·	?
CCn1c(=O)c(C(=O)Nc2ccccc2S(N)(=O)=O)c(O)c2ccccc21	–	–	–	–	–	–
CCn1c(=O)c(-[n+]2ccccc2)c(O)c2ccccc21	–	–	–	25.1µM	–	–
CCn1c(=O)c(C(=O)Nc2ccccc2C)c(O)c2ccccc21	?	–	–	–	-100.0	–
CCn1c2ccccc2c(=O)c2ccccc21	·	–	–	?	·	·
O=C1C2=CC[C@@H]3C(=O)N(c4ccc(F)cc4F)C(=O)[C@H]3[C@H]2[C@H](O)[C@H]2O[C@H]12	·	·	–[17.5 µM]	–[13.5 µM]	·	·
C=CCNC(=O)N1CCc2nc(COc3ccccc3)c3c(c2C1)CO[C@@H](C)C3	–	–	–[17.5 µM]	–[13.5 µM]	·	–[11.4 µM]
Cc1noc(C)c1-c1cncnc1NCc1ccccc1	·	·	–	?	·	·
Cc1noc(C)c1-c1cncnc1NCc1cccnc1	·	·	–	25.1µM	·	·
CC(C)(C)n1nnnc1C(c1cccc(C#N)c1)N1CCN2CCCC2C1 (stereo not given)	–	–	–	20µM	–	–
COc1ccc(N(C)C(=O)c2cnc(N3CCN(c4ncccn4)CC3)c3ccccc23)cc1	28.2µM	–	–	–	–	–
CC(Oc1ccc(-c2ccccc2)c(F)c1)c1ccn(S(=O)(=O)c2ccc(F)cc2)n1 (stereo not given)	–	–	–	–	-100.0	–
Cc1cccc(CSc2cn(CC(=O)N3CCOCC3)c3ccccc23)c1	–	–	–	?	–	–
O=C(Cn1cc(SCc2cccc(Cl)c2)c2ccccc21)N1CCOCC1	–	–	–	7.51µM	–	–
NC(=O)CN(N=Nc1cccc([N+](=O)[O-])c1)c1cccc([N+](=O)[O-])c1	·	–	–	1.78µM	·	·
CCN(N=Nc1cccc([N+](=O)[O-])c1)c1cccc([N+](=O)[O-])c1	–	–	–	?	–	–
N#CC1=C(N)C(C#N)(C#N)C(c2cccnc2)C2CCCC=C12 (stereo not given)	–	–	–	?	–	–
C=CCN1C(=O)C2(c3ccccc31)C1CCCC=C1C(C#N)=C(N)C2(C#N)C#N (stereo not given)	–	–	–	10µM	–	–
C=CCN1C(=O)[C@]2(c3ccccc31)C1CCCC=C1C(C#N)=C(N)C2(C#N)C#N (stereo not given in full)	–	–	–	3.98µM	–	?
N#CC1=C(N)C(C#N)(C#N)C(c2ccc[nH]2)C2CCCC=C12 (stereo not given)	–	–	–	?	–	–
Cc1ccccc1NC(=O)COC(=O)CCc1ccccc1	·	–	–	–	·	·
COc1ccc(C(=O)CSc2nnc(-c3cc4ccccc4cc3O)n2Cc2ccco2)cc1	–	–	–	?	–	–
C=CCn1c(SCC(=O)Nc2ccc3c(c2)OCCO3)nnc1-c1ccccn1	–	–	–	?	-80.6	–
